The record followed here is PubChem BioAssay AID1694 (National Center for Advancing Translational Sciences (NCATS), 2009).

Records with an inconclusive call do not appear. Where a call stands in place of a potency, no number is given. Activity calls are given as the source filed them. Calls follow the shape of the dose curve; as a rule, active = well fitted curve in the direction sought with a large enough effect; inconclusive = small, poorly fitted or top-dose-only effect, or another doubt; inactive = no such curve, though single readings can be large or run the other way.

A short description of the assay: Confirmation Concentration-Response Assay for Inhibitors of Tau Fibril Formation, Total Fluorescence Counterscreen for Fluorescence Polarization. Particulars: Alexa594-tau K18 total fluorescence counterscreen, interference, tau K18 with P301L mutation; series mostly up to 100 µM. From the text:
NIH Molecular Libraries Probe Production Network [MLPCN] NIH Chemical Genomics Center [NCGC] MLPCN Grant: X01 MH083262-01 Assay Provider: Carlo Ballatore, University of Pennsylvania NCGC Assay Overview: The microtubule-associated protein tau is an abundant protein in the axons of neurons that stabilizes microtubules. With its ability to modulate microtubule dynamics, tau contributes directly or indirectly, to key structural and regulatory cellular functions. Particularly important is the influence tau exerts on axonal transport, which allows signaling molecules, trophic factors and other essential cellular constituents to travel along the axons. Under pathological conditions, tau becomes sequestered into insoluble aggregates called neurofibrillary tangles. This phenomenon is believed to have pathological consequences by promoting axonal transport deficits that ultimately lead to synaptic dysfunction and neuronal loss. To identify inhibitors of tau aggregation, a heparin-induced tau fibril formation assay was used that employed a recombinantly expressed fragment of tau, K18 (Q242-E372), bearing a P301L mutation (Gustke et al. 1994; Hong et al. 1998). […] Total fluorescence (555 nm excitation and 632 nm emission) was measured to identify fluorescent or absorbent compounds at this wavelength. Such compounds may be artifacts that interfere with the Alexa 594 Tau fluorescence polarization assay. Gustke, N., B. Trinczek, et al. (1994). "Domains of tau protein and interactions with microtubules." Biochemistry 33(32): 9511-22. Hong, M., V. Zhukareva, et al. (1998). "Mutation-specific functional impairments in distinct tau isoforms of hereditary FTDP-17." Science 282(5395): 1914-7. Li, W. and V. M. Lee (2006). "Characterization of two VQIXXK motifs for tau fibrillization in vitro." Biochemistry 45(51): 15692-701. von Bergen, M., S. Barghorn, et al. (2001). "Mutations of tau protein in frontotemporal dementia promote aggregation of paired helical filaments by enhancing local beta-structure." J Biol Chem 276(51): 48165-74.
For screening, 2 uL/well human K18 P301L (15 uM unlabeled and 0.24 uM Alexa 594-labeled tau final concentrations) in reagent buffer (100 mM sodium acetate pH 7) was dispensed into black solid 1536-well plates (Grenier) using a solenoid-based dispenser. Following transfer of 23 nL compound or DMSO vehicle by a pin tool, 2 uL/well heparin (20 uM final concentration) in reagent buffer was added and the plate centrifuged 15 s at 1000 RPM. Plates were incubated 6 hr at 37 C and then 1 uL/well ThT (30 uM final concentration) was added. After a 1 hr ambient incubation, the plates were read by an Envision (Perkin Elmer) to monitor Alexa 594 FP (555 nm excitation and 632 nm emission). Keywords: NIH Roadmap, MLPCN, MLI, MLSMR, NCGC, qHTS, tau, tauopathies, Alzheimer's disease, fibril, neurodegeneration, aggregation
On the technique in general: A counterscreen serves to expose hits that act by an unwanted route or on another target.
With `NC[C@@H](O)c1ccc(O)c(O)c1`, the Potency entry was “inactive”.

In the case of `Nc1c(-c2ccccc2)cc[nH]c1=O`, the Potency result is “inactive”.

In the case of `CCOC(=O)c1nn(-c2ccc(OC)cc2)c(=O)c2c(NC(=O)Cc3ccccc3)scc12`, the Potency result is “inactive”.

As for `COC(=O)c1c(NC(=O)CCCOc2cccc(C)c2)sc2c1C(C(=O)OC)CC2` (stereo not given), the Potency entry was “inactive”.

Consider `CN(C)C(=O)c1ccc(-c2cc[nH]c(=O)c2N)cc1`, for which the Potency entry was “inactive”.

As for `Nc1scc2c(CO)nn(-c3ccccc3)c(=O)c12`, the Potency result was “inactive”.

Regarding `O=C(O)CC1S/C(=N/N=C/c2ccc(-c3ccccc3[N+](=O)[O-])o2)NC1=O` (stereo not given), the Potency result was “inactive”.

As for `COc1ccc2[nH]c(=O)c(CNc3ccccc3OC)cc2c1`, the Potency entry is “inactive”.

On to `Cn1ncc(Cl)c1C(=O)Nc1cccc(Cl)c1`, for which the Potency result is “inactive”.

On to `Nc1c(-c2ccncc2)cc[nH]c1=O`, for which the Potency entry is “inactive”.

Turning to `COC(=O)c1c(NC(=O)CCCOc2ccc(C)cc2)sc2c1C(C(=O)OC)CC2` (stereo not given), the Potency result is “inactive”.

Take `COC(=O)c1ccccc1NC(=O)CSc1nc2sc3c(c2c(=O)[nH]1)CCCC3`: the Potency result was “inactive”.

For the compound `O=S(=O)(c1ccc(N=C2NN=C(c3cc(F)ccc3F)CS2)cc1)N1CCOCC1`, the Potency entry is “inactive”.

Consider `O=C(Nc1cccc(-c2nc3ccccc3o2)c1)c1cc([N+](=O)[O-])ccc1N1CCOCC1`, for which the Potency result was “inactive”.

Turning to `CN(C)c1ccc(-c2cc[nH]c(=O)c2N)cc1`, the Potency result was “inactive”.

In the case of `CCOC(=O)c1nn(-c2ccccc2)c(=O)c2c(NC(C)=O)scc12`, the Potency entry is “inactive”.

As for `Cn1sc(NC(=O)c2ccccc2)nc1=O`, the Potency entry is “inactive”.

On to `O=C(NCc1cccnc1)C1CCN(S(=O)(=O)c2cccs2)CC1`, for which the Potency result is “inactive”.

Consider `O=C(Nc1ccccc1)Nc1ccccc1`, for which the Potency entry was “inactive”.

For the compound `COc1ncc(-c2ccccc2)cc1N`, the Potency result was “inactive”.

For the compound `CCn1c(CSc2nccn2C)nc2cc(C(=O)O)ccc21`, the Potency result was “inactive”.

`COc1cc(/C=N/N=C2/NC(=O)C(CC(=O)O)S2)ccc1OCc1ccc(Cl)cc1` (stereo not given): the Potency result is “inactive”.

With `COc1ccc2[nH]c(=O)c(CNc3cccc(C)c3)cc2c1`, the Potency entry was “inactive”.

With `Cc1ccc(C2=NNC(=Nc3ccc(F)cc3)SC2)cc1`, the Potency entry is “inactive”.

As to `Nc1nn(-c2ccccc2)c(=O)c2c(N)scc12`, the Potency entry is “inactive”.
